This passage reports relative % inhibition results from the supplement of paper PMC3842684.

Structures are written as SMILES.

In the assay the test system is P. falciparum NF54-pfs16-GFP late (IV-V) stage gametocytes. The assay is described as follows: relative % inhibition of viable gametocyte number; higher = more gametocytocidal. The conditions noted are these: 5 µM; stage: late (IV-V) gametocyte; incubation 72 h. Put shortly:
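Relative inhibition was normalised to in-plate vehicle and positive-control wells, with viable gametocytes defined on confocal images as elongated GFP objects whose MitoTracker Red signal exceeded a cut-off. NF54 pfs16-GFP gametocytes, magnet-isolated at early (I/IIa, day 2) or late (day 8) stage, were plated at 10% parasitaemia, 0.1% haematocrit with compound at 5 or 0.5 µM. Plates were incubated 72 h at 37°C, 5% CO2, 5% O2, then stained overnight.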
As for `O=C(Nc1ccc(-c2nc3cc4ccccc4cc3[nH]2)cc1)c1cccc(Br)c1`, the relative % inhibition amounted to 7.93%. The same measure for `COc1ccc2nc(C)cc(Nc3ccc(Cl)cc3)c2c1`: 11.7%; for `CCCn1c(=N)c(C(=O)NC2CCCCC2)cc2c(=O)n3cccc(C)c3nc21`: 8.02%; for `COc1cc(OC)c(N(C)C(=O)c2cc3c(s2)-c2ccccc2S(=O)(=O)C3)cc1Cl`: 44.6%. As for `CCOC(=O)C1=C(C)N=c2sc(=Cc3cc(Cl)ccc3O)c(=O)n2C1c1ccc(OC)cc1` (centres undefined), the relative % inhibition was 103%.

As for `CCN1CCN(Cc2ccc(NC(=O)c3cc4ccc5cccnc5c4[nH]3)cc2)CC1`, the relative % inhibition was 3.45%.

As to `COc1ccc(NC(=O)C2c3ccccc3C(=O)N(CC(C)C)C2c2cccs2)cc1Cl` (centres undefined), the relative % inhibition is 66%. The same measure for `Cc1ccc(-c2cc3c(SCC(=O)Nc4cc(C(F)(F)F)ccc4Cl)nccn3n2)cc1`: -15.9%; for `COc1cccc(Nc2nc(NCCO)c3ccccc3n2)c1`: 50.8%; for `CNCCCNc1ccnc2cc(Cl)ccc12`: 39.1%. Next, `CCOC(=O)c1cnc2ccc(Cl)cc2c1NCCCN(C)C`: -1.78%. The same measure for `O=C1c2ccc3c4c(ccc(c24)C(=O)N1CCCCO)C(=O)N(CCCCO)C3=O`: 4.35%; for `O=C(NC1CCN(Cc2ccccc2)CC1)c1cc(C(=O)NC2CCN(Cc3ccccc3)CC2)cc(C(=O)NC2CCN(Cc3ccccc3)CC2)c1`: 31.9%. For `CCn1c(SCC(=O)Nc2cc(C(F)(F)F)ccc2Cl)nc2ccccc2c1=O`, the relative % inhibition is -6.79%. Next, `c1ccc(-c2ccc(-c3nc4ccccc4[nH]3)cc2)cc1`: 5.71%.

Consider `O=C(NC1CCN(Cc2ccccc2)CC1)c1cc2nc(-c3ccc(Cl)s3)cc(C(F)(F)F)n2n1`, for which the relative % inhibition worked out at 25%. Next, `COc1ccc(C(=O)Nc2ccc(Cl)cc2C(=O)Nc2ccncc2)cc1`: 3.3%; `O=C(NC1CCCCC1)C(c1cccs1)N(CCc1ccccc1)C(=O)c1ccco1` (centres undefined): 6.74%. Next, `CCCCOC(=O)c1ccc(Nc2cc(C)nc3ccc(OC)cc23)cc1`: 18.5%; `COCCn1c(C)nc2ccccc2c1=O`: 16.8%; `Oc1ccccc1CN1CCN(C(c2ccccc2)c2ccccc2)CC1`: 78.5%. Next, `CCOc1ccc2nc(C)cc(Nc3ccc(N(C)C)cc3)c2c1`: -10.3%; `COc1ccc(CNC(=O)c2cc3c(=O)n4ccccc4nc3n(CCc3ccccc3)c2=N)cc1`: -9.45%. For `CCOC(=O)c1cnc2c(C)cc(C)cc2c1Nc1ccc(OC)c(OC)c1`, the relative % inhibition came to 3.59%. The same measure for `COc1cccc(NC(=O)Cn2c(C)c(C#N)c3ccccc32)c1`: 29.8%; for `Cc1cccc(-n2ncc3c(=O)[nH]c(-n4nc(C)cc4NC(=O)c4cc5ccccc5o4)nc32)c1`: 102%; for `CCN(CC)S(=O)(=O)c1ccc(-c2csc(Nc3ccc(C)c(C)c3)n2)cc1`: 42.2%. The same measure for `OCCNc1nc(Nc2ccc(Cl)c(Cl)c2)nc2ccccc12`: 52.3%; for `CCOc1ccc(N2C(N)=NC(N)=NC2(C)C)cc1`: -10.7%; for `CC1CN(C(=O)c2sc3ccccc3c2Cl)CC(C)O1` (centres undefined): -5.12%. The same measure for `Cc1ccc(C2CC(C(F)(F)F)n3nc(C(=O)N4CCN(C(c5ccccc5)c5ccccc5)CC4)cc3N2)cc1` (centres undefined): -7.7%; for `O=C(Cc1ccccc1)NC(c1ccc(Cl)cc1)c1c(O)ccc2ccccc12` (centres undefined): 27.6%; for `O=C(CSc1nccn2nc(-c3ccccc3)cc12)Nc1cc(C(F)(F)F)ccc1Cl`: -0.775%.

As for `COc1ccc2nc(N)nc(C)c2c1`, the relative % inhibition was -4.54%. On to `Cc1ccc(C)c(-c2csc(Nc3ccc(C)c(C)c3)n2)c1`, for which the relative % inhibition was found to be 41.4%.

For the molecule `O=C(NC1CCCC1)c1ccc(N2CCC(NCc3cccc(C(F)(F)F)c3)CC2)cc1`, the relative % inhibition is 44.5%. The same measure for `CCN(CC)CCNc1ccnc2cc(Cl)ccc12`: 14.7%; for `COc1ccc(-c2cc3c(nn2)-c2ccccc2C3=O)cc1`: 96.1%. Next, `COc1cc(C(=O)Nc2nc3c(cc4c5c(cccc53)CC4)s2)cc(OC)c1OC`: 5.43%.
